Sampled rows, rich in hits. Any-hit rate of the full collection: about 3.4%.
pPAFAH FP inh: inhibitors of human plasma PAF acetylhydrolase (pPAFAH); Q13093; recombinant pPAFAH, FP-rhodamine probe fluorescence polarization; inhibition, % at 3.39 µM; actives 1.5% (n = 330,000); AID 463082;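 active = inhibition above the mean inhibition across the screen plus 3 SD, cut at about 25% in these data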;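 also: inhibitors block binding of the rhodamine activity-based probe so polarization drops; 0% = enzyme with DMSO and 100% = wells lacking pPAFAH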
PAFAH1B2 FP inh: inhibitors of human PAFAH1B2; actives 1.2% (n = 340,000); inhibition, % at 3.39 µM; recombinant PAFAH1B2, FP-rhodamine activity probe, fluorescence polarization; AID 492953; P68402;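 active = inhibition above the mean of all tested compounds plus 3 SD, cut at about 24% in these data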;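 also: 0% = enzyme with DMSO and 100% = wells lacking PAFAH1B2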
Target sequence (P68402 whole entry, looked up): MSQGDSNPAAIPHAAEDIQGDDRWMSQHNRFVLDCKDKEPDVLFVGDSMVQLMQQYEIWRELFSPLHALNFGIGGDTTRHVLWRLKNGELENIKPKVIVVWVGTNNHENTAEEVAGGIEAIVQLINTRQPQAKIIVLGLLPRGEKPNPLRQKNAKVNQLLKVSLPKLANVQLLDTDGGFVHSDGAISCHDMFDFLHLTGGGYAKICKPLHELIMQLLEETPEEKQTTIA
PAFAH2 FP inh: inhibitors of human PAFAH2; inhibition, % at 3.39 µM; recombinant PAFAH2, FP-rhodamine activity probe, fluorescence polarization; actives 0.99% (n = 340,000);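 active = inhibition above the mean over all tested compounds plus 3 SD, cut at about 30% in these data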;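 also: inhibitors block probe labeling of enzyme so polarization drops; 0% = enzyme with DMSO and 100% = wells lacking PAFAH2 protein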
PAFAH1B3 inh: PAFAH1B3 (human) inhibition; inhibition, % at 3.39 µM; Q15102; AID 492972; recombinant PAFAH1B3, FP-rhodamine probe, fluorescence polarization; actives 0.28% (n = 340,000);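 active = inhibition above the screen-wide average of all tested compounds plus 3 SD, cut at about 25% in these data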;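 also: 0% = enzyme with DMSO only and 100% = wells lacking PAFAH1B3 protein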
Target sequence (Q15102 whole entry, looked up): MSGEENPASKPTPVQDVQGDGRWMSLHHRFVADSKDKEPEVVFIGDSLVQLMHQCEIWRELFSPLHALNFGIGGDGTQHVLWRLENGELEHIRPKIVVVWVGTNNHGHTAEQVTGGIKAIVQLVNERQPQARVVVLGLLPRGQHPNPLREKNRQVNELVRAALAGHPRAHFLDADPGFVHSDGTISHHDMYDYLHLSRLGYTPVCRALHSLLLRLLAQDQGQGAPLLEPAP
PP1 inh: blocks human PP1-alpha phosphatase, a PP5 counter-screen | P62136 | purified PP1alpha, OMFP fluorescence | inhibition, % at 6.7 µM | actives 0.9% (n = 320,000);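 active = inhibition above the mean inhibition of all tested compounds plus 3 SD, computed separately for each screening campaign, cut at about 15% in these data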
PP5 inh: blocks human protein phosphatase 5 activity; inhibition, % at 6.7 µM; actives 0.18% (n = 320,000); P53041; purified PP5c, OMFP substrate fluorescence;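 active = inhibition above the campaign's mean inhibition across all tested compounds plus 3 SD, cut at about 9.5% in these data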;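 also: 0% = DMSO only and 100% = 100 µM cantharidin control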
pPAFAH confirm: confirmation of human plasma PAF acetylhydrolase (pPAFAH) inhibitors | shares compounds with pPAFAH FP inh | recombinant pPAFAH, FP-Rh probe fluorescence polarization | inhibition, % at 3.39 µM | actives 72% (n = 2,300);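 active = mean inhibition of the triplicate above the hit cutoff set for the earlier primary screen, cut at about 25% in these data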;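 also: 0% = enzyme with DMSO and 100% = wells lacking pPAFAH enzyme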
* hit, by the source's call; nt = not tested or not shown.

SMILES	pPAFAH FP inh	PAFAH1B2 FP inh	PAFAH2 FP inh	PAFAH1B3 inh	PP1 inh	PP5 inh	pPAFAH confirm
COC(=O)c1sc(N2C(=O)C(O)=C(C(=O)c3ccc(C)o3)C2c2ccc(OC)c(OC)c2)nc1C (stereo unspecified)	nt	-2.5	-4.9	-6.2	nt	nt	nt
CC(C)(c1ccccc1)c1ccc(OCCCN2CCNCC2)cc1	39.3*	4.4	-8.9	-3.9	6.3	4.4	25.0*
CCCC(=O)OCCNc1cc(SCc2ccco2)c2nonc2c1[N+](=O)[O-]	77.8*	4.3	7.1	4.7	-7.8	-0.2	5.0
CCC(C(=O)NCCc1c[nH]c2cc(OC)ccc12)c1ccccc1 (stereo unspecified)	4.7	5.7	-6.2	5.0	-2.8	-3.6	nt
CC(C)(C)NC(=O)CN(C(=O)c1snc(C(=O)NC2CCCCC2)c1N)c1ccccc1F	3.3	6.4	3.3	8.9	-2.2	-0.1	nt
CC(C)=C1C(=O)NN(c2ccc(C)c(Cl)c2)C1=O	58.6*	10.3	17.8	0.3	-0.1	0.7	6.1
COc1ccc(C(=O)c2sc3nc(-c4ccc(OC)cc4)ccc3c2N)cc1	-0.8	-0.6	15.8	0.4	0.7	1.3	nt
CC1(C)CCC/C(=C\c2ccccc2)C1=O	45.8*	3.1	2.0	3.9	-4.1	2.2	7.8
CC(=O)c1cccc(-c2csc(N3CCC(C(N)=O)CC3)n2)c1	-4.5	2.5	8.9	1.2	nt	nt	nt
CC(=O)N1CCN(c2ccc(Nc3ncnc4c3oc3ccccc34)cc2)CC1	69.3*	0.3	-5.7	4.6	1.9	7.8	67.0*
COc1ccc(-c2csc(NC(=O)CN3C(=O)C4CC=CCC4C3=O)n2)cc1 (stereo unspecified)	3.8	-3.5	-3.3	4.8	-2.7	4.3	nt
CC(=O)NC12CC3CC(C1)CC(C(=O)N1CCN(S(=O)(=O)c4ccccc4C#N)CC1)(C3)C2	nt	1.4	3.2	2.4	nt	nt	nt
O=C(Cc1cccc(NC(=O)C2CCCN(C(=O)CCc3ccccc3)C2)c1)Nc1ccc(C(=O)N2CCOCC2)cc1 (stereo unspecified)	nt	8.5	0.6	11.5	nt	nt	nt
Cc1ccc(OCC(=O)N/N=C/C=C/c2ccco2)cc1	51.1*	-2.4	8.9	-0.6	1.5	-4.6	17.1
CCOP(=O)(OCC)C(NC(=O)c1cccs1)c1ccccc1 (stereo unspecified)	-2.2	4.0	2.5	6.3	1.8	3.7	nt
O=[N+]([O-])c1ccc(Nc2cccc3c2[nH]c2c(-c4ccccc4)nccc23)c([N+](=O)[O-])c1	nt	-2.6	-2.1	-10.2	nt	nt	nt
CCC(Oc1ccc(C)c(C)c1)C(=O)N1CCCN(C)CC1 (stereo unspecified)	1.9	-4.0	-6.2	0.3	0.9	2.9	nt
CC(C)c1ccc(C(=O)NN2C(=O)C3CCCCC3C2=O)cc1 (stereo unspecified)	5.3	1.9	4.8	6.5	-0.2	0.9	nt
S=C(Nc1ccc(N2CCOCC2)cc1)Nc1ccc2nc(-c3ccco3)c(-c3ccco3)nc2c1	42.9*	3.2	7.2	14.3	10.2	4.9	17.7
COc1ccc(-c2csc(NC(=O)c3ccc(C(C)(C)C)cc3)c2C(=O)O)cc1	36.8*	nt	nt	nt	7.9	3.3	40.9*
CC(C)c1ccc(S(=O)(=O)N2CCN(C(=O)[C@@H]3CCCN3C(=O)c3cccs3)CC2)cc1	nt	5.8	3.1	5.1	nt	nt	nt
N#CCN(CC#N)C(=O)C1c2ccccc2Oc2ccccc21	62.2*	1.9	5.2	12.3	-2.1	1.2	2.6
COc1ncccc1C(=O)N1CCCC(N2CCN(c3ccc(F)cc3)CC2)C1 (stereo unspecified)	0.5	-10.0	-3.1	-4.2	2.6	-6.1	nt
COc1cccc(NC(=O)Nc2cc(C(=O)NCC3CCCO3)ccc2N2CC3CC(C2)c2cccc(=O)n2C3)c1 (stereo unspecified)	62.4*	0.8	7.3	9.5	-2.0	-2.4	61.2*
C=CCn1c(SC2CCOC2=O)nc2sc(C)c(C)c2c1=O (stereo unspecified)	8.2	1.8	2.6	5.8	-2.5	3.6	nt
SMILES	pPAFAH FP inh	PAFAH1B2 FP inh	PAFAH2 FP inh	PAFAH1B3 inh	PP1 inh	PP5 inh	pPAFAH confirm
CCCCCCCN1C(Nc2ccccc2)=NC[C@@H]1C	-0.4	2.6	-0.7	6.3	2.2	4.0	nt
O=C(Nc1ccc2nc(-c3ccco3)c(-c3ccco3)nc2c1)N1CCN(c2ccccn2)CC1	37.0*	9.7	17.4	19.7	1.6	0.0	28.1*
CC(C)N(C(=O)[C@H]1C[C@H](CC(=O)NCC23CC4CC(CC(C4)C2)C3)C(=O)N2CCc3c([nH]c4cc(CCC(=O)N(C)C)ccc34)[C@]12C)C(C)C	45.0*	5.2	-2.6	4.6	nt	nt	32.5*
NS(=O)(=O)c1ccc(N2CCCC2=O)c([N+](=O)[O-])c1	43.5*	6.2	2.3	4.9	-3.6	2.5	4.5
CC1(c2cccc(Br)c2)NC(=O)N(CC(=O)c2ccc3c(c2)OCCO3)C1=O (stereo unspecified)	37.6*	6.9	1.9	-1.1	nt	nt	2.0
Nc1nc(-c2ccco2)c(-c2ccco2)s1	37.4*	-1.5	6.7	11.9	3.4	-0.2	10.3
COc1ccccc1N1C(=O)c2ccc(C(=O)Nc3nccs3)cc2C1=O	42.5*	nt	nt	nt	0.5	0.9	1.0
Cc1ccccc1NC(=O)c1sc2nc3c(c(-c4ccco4)c2c1N)CCC3	36.0*	5.2	8.7	5.4	6.1	-0.1	23.6
O=C(Nc1ccc(-c2csc(Nc3ccc(Cl)cc3)n2)cc1)c1cccc(C(F)(F)F)c1	44.4*	nt	nt	nt	2.0	6.2	23.8
C=C1c2cccc(O)c2C(=O)C2C(=O)[C@]3(O)C(=O)C(C(N)=O)C(=O)[C@@H](N(C)C)[C@@H]3[C@@H](O)[C@H]12 (stereo partly specified)	92.3*	33.0*	52.1*	45.2*	nt	nt	8.5
CCc1noc(C)c1C(=O)OCC(=O)NC(C)c1ccccc1 (stereo unspecified)	34.7*	-1.1	-1.6	4.7	-4.2	3.0	1.4
COCCN1Cc2cc3cc(C)ccc3nc2SC1=Nc1ccc(OC)cc1	17.2	5.7	3.1	5.3	3.0	1.5	nt
O=C(Nc1ccc([N+](=O)[O-])cc1)c1ccc(S(=O)(=O)N2CCCC2)cc1	2.8	3.0	-3.8	7.9	-2.0	4.2	nt
CC(=O)c1c(OC(=O)c2ccccc2)c2ccccc2n1C	81.5*	-6.1	-4.3	5.3	4.0	2.8	9.1
Cc1ccc(NS(=O)(=O)c2csc(C(N)=O)c2)c(C)c1	36.4*	6.9	-3.0	5.9	1.5	2.2	19.5
CCOc1ccc(NS(=O)(=O)c2ccc(C(=O)NCC3(N(C)C)CCCCC3)cc2)cc1	52.1*	3.8	-0.5	3.0	0.3	-0.3	44.6*
O=C1C(Br)=C(c2ccccc2)C(c2ccccc2)=C1c1ccccc1	nt	6.7	9.6	-5.7	nt	nt	nt
CCc1nc(Nc2ccc(N3CCN(C(C)=O)CC3)cc2)c2oc3ccccc3c2n1	41.5*	1.1	5.7	-1.7	-0.7	1.5	33.2*
Cc1cccc(C2=NN(c3ccccc3)[C@@H](C(=O)N3CCOC3=O)[C@@H]2c2ccccc2)c1	7.5	4.8	0.1	10.8	nt	nt	nt
COc1ccc(NS(=O)(=O)c2c(C)cc(C)cc2C)cn1	3.7	1.7	-10.4	4.0	1.2	3.2	nt
